This is a sample that favours compounds with a hit; in the whole collection about 7.5% have one here.
Rab9 prom act = Rab9 promoter activation; Huh7 Rab9 promoter-luciferase reporter, luminescence, 24 h; Potency, µM (series often up to 9.22 µM), without a hit: at the top dose activation, negative = inhibition, most hits filed as activators; 2.8% of 320,000 active; further: % of control where 0% means no effect; nearly all actives have a fitted effect of over 60% in size
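Cells were plated at 1500 per well in reduced-serum medium with 10% FBS and left 2 h. Compound in DMSO was then added for 24 h at 37 °C. Reporter signal was read by luminescence after 10 min with luciferase detection reagent.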
SMN2 splice enh = increases expression of the SMN2 splice variant; Potency, µM (titrated, usually from 46.1 µM), for the others: at the highest dose activity change, positive = activation, actives largely listed as activators; 2.8% of 210,000 active; HEK293 SMN2-luciferase splicing reporter, luminescence, 30-36 h; further: % of control where 0% means no effect; nearly all actives have a fitted effect of over 55% in size
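HEK293 cells carry an SMN2 […]–luciferase reporter in which exon 7 inclusion puts luciferase in frame. Cells were plated 10-12 h before compound addition, then incubated 30-36 h at 37C. ONE-Glo luminescence was read; sodium butyrate at 4.5 mM final served as control.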
ELG1 genotox = genotoxicity induction in ELG1-luciferase HEK293T cells | HEK293T ELG1-luciferase reporter, luminescence, 16 h | Potency, µM (titrated, usually from 46 µM), for the others: at the top dose activity change, positive = activation, most hits filed as activators | 1.3% of 330,000 active | AID 504466; further: % of control where 0% means no effect; nearly all actives have a fitted effect of over 60% in size
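HEK293T cells expressing luciferase-tagged ELG1 were exposed to compound or DMSO vehicle for 16 hr at 37 °C and 5% CO2. Luciferase activity was then measured with ONE-Glo after 30 min at room temperature.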
FLuc counter = firefly luciferase modulation, counter-screen for miR-21 project. P08659. purified FLuc, Km substrates, luminescence inhibition. Potency, µM (titrated, usually from 57.5 µM), for inactives: top-dose activity change, negative = inhibition, hits mostly inhibitors. 6.9% of 360,000 active;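 further: plate controls were vehicle for no effect and reference inhibitor for full effect; nearly all actives have a fitted effect of over 55% in size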
Target sequence (P08659 whole entry, looked up): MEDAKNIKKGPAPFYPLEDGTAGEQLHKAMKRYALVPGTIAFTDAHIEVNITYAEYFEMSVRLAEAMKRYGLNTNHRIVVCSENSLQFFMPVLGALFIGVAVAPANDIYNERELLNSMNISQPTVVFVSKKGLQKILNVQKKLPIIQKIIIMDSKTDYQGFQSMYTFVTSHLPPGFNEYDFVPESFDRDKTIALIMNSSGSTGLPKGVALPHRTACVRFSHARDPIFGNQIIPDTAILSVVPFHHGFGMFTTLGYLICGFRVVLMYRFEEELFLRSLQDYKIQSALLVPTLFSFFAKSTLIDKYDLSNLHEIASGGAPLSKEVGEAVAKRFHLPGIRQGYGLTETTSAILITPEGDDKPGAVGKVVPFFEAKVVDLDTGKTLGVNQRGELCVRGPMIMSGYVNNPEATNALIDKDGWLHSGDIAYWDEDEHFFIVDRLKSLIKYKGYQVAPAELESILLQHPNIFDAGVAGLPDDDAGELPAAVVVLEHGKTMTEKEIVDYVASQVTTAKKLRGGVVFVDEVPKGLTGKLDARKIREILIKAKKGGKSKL
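Purified P. pyralis luciferase, 10 nM final, with Km-level 10 uM D-luciferin and 10 uM ATP in 50 mM Tris acetate pH 7.5, 10 mM Mg acetate, 0.01% Tween-20, 0.05% BSA; 6-point qHTS titration about 60 µM downward; luminescence read.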
Luc counter = counter-screen: inhibitors of Kinase-Glo firefly luciferase | Q27757 | Kinase-Glo luciferase, ATP luminescence, 8 min | Potency, µM (highest dose often 38.3 µM), for inactives: at the top dose activity change, negative = inhibition, most hits filed as inhibitors | 0.28% of 200,000 active | AID 1379; further: on the % scale 0 is the no-effect control and ±100 the full control effect; nearly all actives have a fitted effect of over 60% in size
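Compounds were added to a substrate mix at pH 7.2 (50 mM imidazole, 10 uM ATP, within the enzyme's linear range), followed by Kinase-Glo detection reagent; luminescence was measured after 8 minutes at ambient temperature.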
NPC1 prom act = NPC1 promoter activation; Potency, µM (top dose mostly 9.22 µM), for inactives: at the highest dose activation, most hits filed as activators; Huh7 NPC1 promoter luciferase reporter, 24 h; AID 485313; 2.4% of 320,000 active; further: % of control where 0% means no effect; nearly all actives have a fitted effect of over 60% in size
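Stable NPC1-promoter luciferase Huh7 line; cpd (DMSO) 24 h, 37 °C, 5% CO2; Amplite luciferase reagent 10 min RT; luminescence readout. qHTS format.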
* marks the source's active call; other numbers are inactive results; ? = inconclusive; . = not tested or not shown; [ ] = another dose, or the depositor's remark. The call rests on the fitted dose curve; in most records, active means well fitted curve in the direction sought with a large enough effect; inconclusive means small, poorly fitted or top-dose-only effect, or another doubt; inactive means no such curve, though single readings can be large; an effect the other way counts as inactive or inconclusive. Potency means the concentration at half of the fitted maximal effect.

SMILES | Rab9 prom act | SMN2 splice enh | ELG1 genotox | FLuc counter | Luc counter | NPC1 prom act
O=C(CCCOc1ccc(Cl)cc1Cl)Nc1ccccn1 | -3% | 9% | ? | 17µM* | -2% | 2%
c1ccc(Nc2nc(-c3ccccc3)nc3ccccc23)cc1 | -4% | . | -7% | -9% | . | -1%
CSc1ccc(CNc2ccc(C)cc2)cc1 | 4µM* | -5% | ? | 9.5µM* | -1% | 3.5µM*
CC(C)Nc1ncnc2c1cnn2-c1ccc(Cl)cc1 | 0.32µM* | 1.3µM* | 0.37µM* | 0.54µM* | -3% | 0.28µM*
CC(C)(C)OC(=O)NN1CC(=O)N2Cc3[nH]c4ccccc4c3C[C@H]2C1=O | 2% | . | -1% | -1% | . | -2%
Cc1c(/C=N/Nc2nc3ccccc3[nH]2)c2ccccc2n1C | ? | . | ? | 11µM* | . | ?
C=CCN1C(=O)S/C(=C/c2ccsc2)C1=O | 16% | -7% | ? | 19µM* | -6% | 2%
CC(C)(C)c1ccc(NC(=O)c2c(F)cccc2Cl)cc1 | ? | . | 7% | 17µM* | . | 12%
c1ccc(-c2nc3ccccc3[nH]2)nc1 | 2.8µM* | 3.2µM* | ? | 12µM* | 7.9µM* | 4µM*
Cc1cccc(/C(N)=N/OC(=O)c2ccc(Cl)cc2Cl)c1 | 0.32µM* | 5µM* | ? | 0.48µM* | ? | 0.13µM*
N#Cc1ccccc1NC(=O)c1ccc2c(c1)OCCO2 | ? | . | ? | 21µM* | . | ?
CCOc1ccc(CCNC(=O)c2cc3c(s2)CS(=O)(=O)C3)cc1OCC | 2% | . | -1%[9.26 µM] | 0% | . | 2%
Cc1ccc(C)c(NC(=S)c2ccc3ccccc3n2)c1 | 3.2µM* | 11µM* | ? | 5.4µM* | 0% | ?
Cc1ccc(NC(=O)c2ccc(CSc3nnnn3C)cc2)cc1 | 1.6µM* | 8.9µM* | ? | 4.8µM* | -2% | 2µM*
Cc1cccc(NC(=O)COc2ccc3oc4c(c3c2)CCCC4)n1 | -4% | 3% | 27% | ? | -5% | 16%
CCc1nc(SCC(=O)NC2CCCC2)c2c(=O)n(C)c(=O)n(C)c2n1 | 1% | . | 2% | 3% | . | -11%
COc1ccc(C(=O)Nn2c(SCc3ccc([N+](=O)[O-])cc3)nc3ccccc3c2=O)cc1 | 4µM* | -8% | ? | 12µM* | -18% | 2.5µM*
Cc1nnc(SCC(=O)NC(=O)Nc2ccc3c(c2)OCCO3)n1N | 1.8µM* | . | 3% | 17µM* | . | ?
CCOC(=O)c1cc(-c2ccccc2)n(CCCC(=O)Nc2ccccc2C)c1C | . | . | . | 6% | . | .
Cc1cc(Cc2c(C)c(C)c(Cc3cc(C)cc(C(C)(C)C)c3O)c(C)c2C)c(O)c(C(C)(C)C)c1 | . | -4%[9.22 µM] | . | . | -4%[7.66 µM] | .
O=C(O)CC(C(=O)Nc1ccc(Cl)cc1)N1CCCCCC1 (stereo not drawn) | 6% | . | -3% | -2% | . | -4%
CCN(CC)S(=O)(=O)c1nnc(NC(=O)c2ccc(Br)cc2)s1 | . | . | . | -7% | . | .
CCCCC(=O)N1CCN(c2nc3ccc(Cl)cc3s2)CC1 | 29% | . | ? | 11µM* | . | ?
Cc1ccc(CNC(=O)C2(S(=O)(=O)c3ccccc3)CC=CC2)cc1 | 4µM* | . | ? | 15µM* | . | 4µM*
COc1ccc(-c2cc(C(=O)Nc3nc4c(C)cccc4s3)c3ccccc3n2)cc1OC | 5% | -5% | -6% | 11µM* | -2% | 7%
SMILES | Rab9 prom act | SMN2 splice enh | ELG1 genotox | FLuc counter | Luc counter | NPC1 prom act
CCNC(=S)N/N=C/c1cc(C)n(-c2ccc(Cl)cc2)c1C | ? | 18µM* | ? | 17µM* | 4% | ?
Cc1sc(=NC(=O)c2ccco2)n(C)c1-c1ccc(F)cc1 | 2µM* | 3.5µM* | ? | 2.4µM* | -3% | 2.8µM*
Cc1cc(=O)[nH]c2ccc(S(=O)(=O)Nc3ccccc3)cc12 | -1% | . | 23µM* | 5% | . | -4%
COc1ccc(NC(=O)c2nnn(-c3ccc(C(C)C)cc3)c2C)c(OC)c1 | . | . | . | 0% | . | .
COc1ccc(Nc2nc(N)c3ccccc3n2)c(OC)c1 | 4.5µM* | . | ? | 7.6µM* | . | 3.5µM*
N#C/C(=C\c1ccc(OCc2ccc(Cl)cc2Cl)cc1)c1nc2ccccc2[nH]1 | . | -2% | . | -7% | . | .
O=C(COC(=O)Cn1cc(C(F)(F)F)ccc1=O)Nc1ccc(Br)cc1F | 2% | . | -1% | 6% | . | -5%
COC(=O)c1ccccc1NC(=O)C1CCCCC1C(=O)O (stereo not drawn) | -2% | -15% | -12% | 2% | 0% | -5%
CCC(C(=O)O)n1nnc(-c2ccc(OCc3ccccc3)c(OC)c2)n1 (stereo not drawn) | 15% | . | -2% | 6% | . | -2%
N=c1cc(C2(O)CCCCC2)n2c(nc3ccccc32)s1 | 0.28µM* | -11% | 0.58µM* | 0.67µM* | 9% | 0.28µM*
Cc1nc(/C=C/c2ccccc2)[nH]c(=O)c1-c1ccccc1 | 0.63µM* | 2.8µM* | ? | 1.9µM* | -2% | ?
CCC(C(=O)NCCCN1CC(C)CC(C)C1)n1nc(C)c2sc3ccccc3c2c1=O (stereo not drawn) | -4% | . | -2% | -2% | . | -2%
COc1ccc(NC(=O)c2cccc(NC(=O)c3ccccc3)c2)cc1 | ? | . | 4% | ? | . | ?
O=C(COC(=O)c1cc2ccccc2o1)c1ccccc1 | -2% | -7% | ? | 6µM* | -8% | -2%
O=C(CSc1nnc2ccccn12)Nc1ncc(Cl)cc1Cl | ? | ? | 18µM* | ? | -2% | 20%
CCCC(=O)Nc1nc(-c2ccc(OC)cc2)cs1 | ? | ? | ? | ? | 17% | 24%
COc1ccc(-c2noc(-c3cccnc3)n2)cc1OC | 3.5µM* | ? | ? | 15µM* | -12% | ?
CCOC(=O)c1sc(NC(=O)c2ccc(Cl)s2)cc1C | 1µM* | 7.9µM* | 2.3µM* | 0.6µM* | -1% | ?
COc1cc(C(=O)NCc2ccncc2)cc(OC)c1OC | -1% | . | 4% | 1% | -5% | -1%
O=C(Nc1cnc2ccccc2c1)N1CCOCC1 | 25% | ? | ? | ? | 8% | ?
CCOC(=O)N/N=C1\CCc2ccccc21 | 29% | 16µM* | ? | ? | -14% | 26%
COC(=O)Cc1ccc(NC(=O)c2ccc(Br)o2)cc1 | ? | ? | 18µM* | 17µM* | -10% | ?
CC(C)(C)c1nc(SCC(=O)NNC(=O)c2ccccc2)c2ccccc2n1 | -5% | . | -1% | 0% | . | 2%
COc1ccc2c(c1)C(=NN)c1cc(OC)ccc1-2 | ? | -10% | 4% | 11µM* | 4% | 29%
COc1ccccc1-c1nnc(SCc2nc3ccccc3s2)n1C | 24% | 0% | 4% | ? | 1% | 20%
Cc1ccc(N(Cc2cc(=O)[nH]c3ccccc23)C(=O)CCl)c(C)c1 | -5% | . | -31% | -3% | . | -5%

Screens: PubChem, National Center for Advancing Translational Sciences (NCATS)
